# JMJD2A Tudor: blocks the human JMJD2A Tudor domain | O75164 | 390,000 compounds, 4.4% hits | AID 504339 | Potency, µM (series often up to 114 µM), for inactives: at the top dose activity change, negative = inhibition, hits mostly inhibitors | AlphaScreen JMJD2A-Tudor / H3K4me3 peptide binding; note: % is set by controls: 0 for no effect and ±100 for the full control effect; nearly all actives have a fitted effect of over 50% in size
# Target sequence (O75164 whole entry, looked up, the tested form may be a part): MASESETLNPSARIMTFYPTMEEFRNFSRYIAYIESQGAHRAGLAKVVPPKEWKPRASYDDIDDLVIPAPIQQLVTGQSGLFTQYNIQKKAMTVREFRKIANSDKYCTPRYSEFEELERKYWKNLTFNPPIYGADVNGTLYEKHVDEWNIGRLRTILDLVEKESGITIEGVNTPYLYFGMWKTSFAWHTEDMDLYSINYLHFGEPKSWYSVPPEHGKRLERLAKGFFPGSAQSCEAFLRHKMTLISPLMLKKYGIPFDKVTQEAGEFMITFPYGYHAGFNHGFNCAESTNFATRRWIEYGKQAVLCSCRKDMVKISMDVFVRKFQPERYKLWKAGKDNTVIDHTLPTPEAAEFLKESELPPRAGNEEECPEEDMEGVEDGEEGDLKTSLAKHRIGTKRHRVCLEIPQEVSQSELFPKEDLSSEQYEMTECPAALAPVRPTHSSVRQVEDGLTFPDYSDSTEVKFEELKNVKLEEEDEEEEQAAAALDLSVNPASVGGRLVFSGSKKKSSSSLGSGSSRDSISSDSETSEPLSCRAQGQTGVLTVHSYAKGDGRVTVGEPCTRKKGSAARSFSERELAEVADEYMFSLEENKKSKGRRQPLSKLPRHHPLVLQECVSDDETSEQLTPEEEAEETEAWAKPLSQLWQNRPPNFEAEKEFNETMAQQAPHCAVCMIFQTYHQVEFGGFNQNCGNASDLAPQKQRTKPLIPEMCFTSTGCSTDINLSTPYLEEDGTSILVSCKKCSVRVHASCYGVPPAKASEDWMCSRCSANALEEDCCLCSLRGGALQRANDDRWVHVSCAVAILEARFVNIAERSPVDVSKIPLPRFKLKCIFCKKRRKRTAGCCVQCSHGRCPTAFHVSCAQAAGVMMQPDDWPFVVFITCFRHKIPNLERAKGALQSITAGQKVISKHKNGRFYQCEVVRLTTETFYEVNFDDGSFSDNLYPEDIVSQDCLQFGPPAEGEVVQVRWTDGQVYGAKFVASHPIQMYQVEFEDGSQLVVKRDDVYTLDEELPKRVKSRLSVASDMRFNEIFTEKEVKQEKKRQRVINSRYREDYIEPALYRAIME
# HP1b chromo inh: inhibitors of HP1-beta chromodomain binding to methylated histone tails; P83916; AlphaScreen HP1-beta / biotin-H3K9me3 peptide binding; Potency, µM (top dose mostly 114 µM), for inactives: at the highest dose activity change, negative = inhibition, usual class: inhibitors; 390,000 compounds, 0.56% hits; AID 540317; note: nearly all actives have a fitted effect of over 70% in size
#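 AlphaScreen: HP1-beta (50 nM) preformed 30 min with biotin-H3(1-18)K9me3 peptide (50 nM) in PBS pH 7.4, 0.01% Tween-20. Compound added for 30 min at RT, then streptavidin donor/nickel chelate acceptor beads (10 ug/mL) for 30 min.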
# G9a block: inhibitors of human histone lysine methyltransferase G9a; G9a H3K9 monomethylation, AlphaScreen, 2 h; Potency, µM (doses to about 102 µM), inactives show top-dose activity, negative = inhibition, usual class: inhibitors; 350,000 compounds, 8.8% hits; AID 504332; note: % is set by controls: 0 for no effect and ±100 for the full control effect; nearly all actives have a fitted effect of over 75% in size
#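 Using a bead-based AlphaScreen, monomethylated H3K9 product from 2 h room-temperature reactions (G9a 20 nM, peptide 500 nM, SAM 20 uM) was detected with 0.5 ug/mL rabbit anti-H3K9me1 antibody.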
# Sfp PPTase inh: blocks B. subtilis Sfp PPTase activity; AID 1490; Q9F4F7; 310,000 compounds, 3.5% hits; Potency, µM, without a hit: largest response in the series, negative = inhibition, most hits filed as inhibitors; Biochemical Sfp PPTase activity, qHTS;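 note: the enzyme is Sfp with the accession as filed and its product quenches rhodamine fluorescence; 0% = enzyme reaction without inhibitor and -100% = no enzyme wells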
#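 Reaction rates are the 30-min fluorescence difference (ex 525, em 598 nm) in wells containing 15 nM Sfp, 5 uM rhodamine-CoA and 12.5 uM BHQ-2-YbbR at pH 7.6 with 10 mM MgCl2.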
# BAZ2B block: BAZ2B (human) inhibition; Q9UIF8; AlphaScreen BAZ2B-H3K14Ac peptide displacement; Potency, µM (titrated, usually from 114 µM), without a hit: at the highest dose activity change, negative = inhibition, usual class: inhibitors; 360,000 compounds, 4.4% hits; AID 504333; note: % is set by controls: 0 for no effect and ±100 for the full control effect; nearly all actives have a fitted effect of over 60% in size
#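 AlphaScreen displacement of biotin-H3(5-23)K14Ac peptide (50 nM final) from BAZ2B (50 nM final) in PBS pH 7.4, 0.01% Tween-20; complex preformed 30 min RT, then compounds (top 110 uM) 30 min RT, beads 20 min dark.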
# The depositor's hits bear a star; u = inconclusive; x = no result shown; [ ] = another dose, or the depositor's remark. Shown are actives, neighbours in structure and some others; about 12% of the full set was active somewhere. Calls come from the whole dose curve; as a rule, active = well fitted curve in the direction sought with a large enough effect; inconclusive = small, poorly fitted or top-dose-only effect, or another doubt; inactive = no such curve, though single readings can be large; an effect the other way counts as inactive or inconclusive. Potency is the fitted concentration of half-maximal effect.
SMILES,JMJD2A Tudor,HP1b chromo inh,G9a block,Sfp PPTase inh,BAZ2B block
COC(=O)c1c[nH]c(=S)n1Cc1ccccc1,2.8µM*,18%[57 µM],x,x,x
Cc1ccc(S(=O)(=O)Cc2sc3ccccc3[n+]2C)cc1,22µM*,14%,45µM*,-4%,50µM*
CC1CC(C)CN(c2cc(=O)n(Cc3ccc(F)cc3)c(=O)[nH]2)C1 (centres undefined),-13%,33%,5%[59 µM],-6%,9%
COc1ccc2nc(NC(=O)C3CC(=O)N(c4ccc5c(c4)OCCO5)C3)sc2c1 (centres undefined),-32%,0%,40µM*,x,-11%
CCN1C(=NCC2CC2)N[C@@H](c2ccccc2)C(C(=O)OC)=C1C,u,36%,-13%[12.7 µM],5%,-4%
O=C(CSc1ncn[nH]1)N1N=C2/C(=C\c3ccco3)CCCC2C1c1ccco1 (centres undefined),-32%,-7%,x,x,x
COc1cccc(NC(=O)c2ccccc2OCc2c(C)noc2C)c1,-9%,33%,11%,x,-1%
Cc1ccc(C)c(CN2C(=O)c3ccccc3S(=O)(=O)c3ccc(C(=O)N4CCN(C)CC4)cc32)c1,-17%,4%[57 µM],2%[59 µM],9%,89µM*
CC1CCN(C(=O)COC(=O)c2ccc3c(c2)C(=O)N(Cc2ccco2)C3=O)CC1,-14%,28%,56µM*,x,-13%
COc1ccc(NC(=O)COC(=O)c2ccc(S(=O)(=O)N3CCCC3)cc2)cc1OC,7%,52%,-27%[59 µM],x,-3%
C=CCc1cccc(/C=N/n2c(C)nnc2C)c1O,u,8%,31%[0.501 µM],-4%,-28%
CCOc1cc(C(=S)N2CCCC2)ccc1O,-6%,u,x,35µM*,8%
Cc1ccc(C(=O)O)cc1NC(=S)NC(=O)Cc1ccccc1,4%,33%,-7%,5%,3%
COC(=O)c1c(C)[nH]c(O)c1C=Nc1ccc(Oc2ccccc2)cc1,u,-20%,-21%,-2%,-17%
FC(F)(F)c1cc(-c2ccc(Cl)cc2)nc(NCc2cccnc2)n1,7%,40%,34%[12.7 µM],79µM*,12%
CN(C)CCCNCCCNC(=O)/C(=N\O)c1ccccc1,u,-4%,50µM*,11%,-39%
COc1ccc(N2CCN(C(c3cccc(OC)c3OC)c3nnnn3C3CCCC3)CC2)cc1 (centres undefined),45µM*,u,13µM*,-7%,40µM*
Cc1ccnc2c1ccc1c(C)ccnc12,7.1µM*,48%,u,x,4.5µM*
COc1ccc(CNCc2ccc(F)cc2)c(OC)c1,-17%,30%,15%,7%,-21%
COc1ccc2c(c1)-c1nc(/N=C/c3ccc(O)cc3)sc1CC2,u,-16%,u,-8%,50µM*
C[C@]12CCC3C(CC=C4C[C@@H](O)CC[C@@]43C)C1CCC2[C@]1(C)CCC(=O)O1 (some centres undefined),u,u,u,26%,56µM*
CC1(C)NC(=O)N(CC(O)CN2CCCC2)C1=O (centres undefined),-15%,23%,15%[59 µM],21%,5%
Cc1cccc(C(=O)Nc2cccc(C(=O)N/N=C/c3cccc(C)n3)c2)c1,-22%,4%,7%,9%,9%
O=C1CN(C(=O)c2cc(Br)c(Br)s2)c2ccccc2N1,-6%[11.4 µM],14%,u,10%,-39%
COc1ccc(OCC(=O)NNC(=S)NC(=O)c2ccc([N+](=O)[O-])cc2)cc1,-25%,-17%,1.1µM*,32µM*,-16%
COc1cccc(CNC(=O)C2(c3cccs3)CCOCC2)c1,-2%,32%,1%[59 µM],x,0%
C=CCN(CC=C)C(=O)CN1C(=O)NC(c2ccccc2)(c2ccccc2)C1=O,-5%,18%,-18%,8%,-15%
CC(=O)c1sc2nc(-c3ccc(C)cc3)c3c(c2c1N)CCCC3,-4%,62%,8%,35µM*,2%
